# PostGolgi ctrl = growth inhibition of yeast control strain, primary screen, counter-screen for post-Golgi transport modulator project; efflux-deficient yeast background strain, growth absorbance A615, 16 h; inhibition, % at 10 µM; 98,000 compounds, 5% hits; AID 738, 2007
# CYP2C19 act = human CYP2C19 activators, primary screen, biochemical, luminescence; activation factor at 5 µM; recombinant CYP2C19, luciferin-H EGE luminescence; active compounds read high; 0 = fully inhibited enzyme, 1 = untreated enzyme; Cytochrome P450 2C19 (Homo sapiens), P33261; 96,000 tested, under 10 active; AID 1025, 2008;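 active = activation factor of at least 2 at 5 µM in the primary screen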;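 note: 0 = wells with 2.5 mM tranylcypromine and 1 = vehicle-only wells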
# CYP2C9 inhib = blockers of cytochrome P450 2C9 activity – biochemical, luminescence, ADME assay, primary screen | CYP2C9 Supersomes, luciferin-H conversion | P11712 | 96,000 compounds, 20% hits | inhibition, % at 5 µM;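 active = blocking of liver enzyme CYP2C9 beyond about 50% at 5 µM, limit read from the data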
# Target sequence (P11712 whole entry, looked up): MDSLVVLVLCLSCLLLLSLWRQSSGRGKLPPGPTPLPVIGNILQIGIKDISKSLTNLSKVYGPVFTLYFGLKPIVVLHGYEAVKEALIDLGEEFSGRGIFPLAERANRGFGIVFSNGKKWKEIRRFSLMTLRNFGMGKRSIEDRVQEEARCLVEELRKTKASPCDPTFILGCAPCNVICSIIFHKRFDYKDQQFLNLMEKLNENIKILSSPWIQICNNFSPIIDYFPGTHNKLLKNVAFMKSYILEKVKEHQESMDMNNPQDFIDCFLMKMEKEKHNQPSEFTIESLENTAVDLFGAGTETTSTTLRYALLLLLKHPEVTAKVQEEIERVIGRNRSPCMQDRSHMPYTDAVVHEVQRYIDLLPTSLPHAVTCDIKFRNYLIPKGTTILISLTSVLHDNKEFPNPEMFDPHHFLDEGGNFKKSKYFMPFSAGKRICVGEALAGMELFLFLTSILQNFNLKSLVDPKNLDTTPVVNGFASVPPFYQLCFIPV
# PostGolgi yeast = phenotypic screen on post-Golgi transport, primary screen | 98,000 compounds, 0.9% hits | post-Golgi transport phenotypic cell assay | inhibition, % at 10 µM;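 note: yeast cells grown in 1536-well plates; yeast grown about 18 h at 30C before absorbance read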
# CYP2C9 act = human CYP2C9 activators, primary screen, biochemical, luminescence. AID 1024, 2008. 96,000 compounds, 1.4% hits. Cytochrome P450 2C9 (Homo sapiens), P11712. activation factor at 5 µM. recombinant CYP2C9, luciferin-H conversion; active compounds read high; factor 1 = untreated enzyme, 0 = blocked;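 active = activation factor of 2 or more for CYP2C9 at a 5 µM dose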;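 note: 0 = sulfaphenazole-blocked wells and 1 = vehicle-only wells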
# CYP2C19 inhib = blockers of cytochrome P450 2C19 activity – biochemical, luminescence, ADME assay, primary screen. inhibition, % at 5 µM. CYP2C19 Supersomes, luciferin-H EGE luminescence, 30 min. P33261. AID 778, 2007. 96,000 compounds, 21% hits;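 active = CYP2C19 inhibition above a set limit at 5 µM in the primary screen, cut at about 50% in these data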;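 note: plate controls were negative control wells for no effect and 2.5 mM tranylcypromine positive control for full effect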
# Active calls of the source: *; . = no result given. A selection: hits, their analogues and other compounds. The true share with any hit is near 32%. Cut-off read from the data, not from the text of the source, unless noted: active = inhibition above about 30%; inactive = the rest.
SMILES,PostGolgi ctrl,CYP2C19 act,CYP2C9 inhib,PostGolgi yeast,CYP2C9 act,CYP2C19 inhib
Cc1ccc(C(=O)NCC(C)(C)O)cc1,0,.,.,-6,.,.
CCCC(=O)O[C@H]1C[C@@H](C)N(C(=O)c2ccccc2)c2ccc(C)cc21,39*,0.4,63*,-2,0.4,58*
O=C(NCC1(c2ccccc2)CCOCC1)c1ccc(Br)o1,8,0.3,38,9,0.6,72*
Cc1cc(=O)oc2cc(OCC(=O)NCCc3nc4ccccc4[nH]3)ccc12,8,0.8,46,-3,0.5,24
O=C(N/N=C/c1cc2ccccc2nc1Cl)/C(=C/c1cccs1)NC(=O)c1ccccc1,4,0.2,43,9,0.6,80*
Cc1ccccc1NS(=O)(=O)c1cc(C(=O)N2CCCC2)ccc1C,4,0.8,35,1,0.6,20
Cc1cccc(Cn2cnc3c(nnn3Cc3ccccc3F)c2=O)c1,17,0.5,-183,-6,2.8*,52*
CCOc1ccc(OCCCC(=O)O)cc1,-7,1.2,-17,17,1.2,-18
O=S(=O)(NCCc1ccccn1)c1cccs1,1,0.9,-14,-5,1.1,8
Cc1nc(C(=O)Nc2ccc(F)cc2)nn1-c1ccc([N+](=O)[O-])cc1,4,1,20,29,0.8,5
COc1ccccc1CNC(=O)c1cnccn1,3,0.7,-46,1,1.5,26
COc1cccc(-c2csc3nnc(SCC(=O)NCc4cccs4)n23)c1,9,0.4,40,-1,0.6,59*
Cn1c(C(=O)OC(C(=O)NCc2ccco2)c2ccncc2)cc2sccc21 (configuration not stated),-12,0,90*,-2,0.1,98*
CC(C)CCn1cnc2c([nH]c3cccc(Cl)c32)c1=O,-6,0.7,50*,-4,0.5,27
Cc1ccc(N(C)C(=O)N2CCN(S(=O)(=O)c3c(C)cc(C)cc3C)CC2)cc1,24,0.4,75*,-6,0.3,64*
O=C(CSc1nc2ccccc2o1)Nc1ccc(N2CCOCC2)cc1,6,0.8,24,2,0.8,22
CCCCNC(=O)CCc1nc2cccnc2n1Cc1ccc(OC)cc1,1,0.6,22,-8,0.8,41
O=S(=O)(NCCc1ccc2c(c1)OCCO2)c1cccs1,2,0.6,36,-8,0.6,43
COc1ccc(OC)c(-n2c(C)ccc2-c2ccc(S(C)(=O)=O)cc2)c1,8,0,98*,0,0,96*
CCC(=O)Nc1ccc(S(=O)(=O)N2CCCCC2)cc1OC,0,0.3,-142,2,2.4*,67*
COC(=O)C1CCN(C(=O)C(C)Oc2ccc(Cl)cc2Cl)CC1 (configuration not stated),16,0.1,18,-5,0.8,90*
Cn1c(=O)c2c(SC3CCCC3)nc(C3CC3)nc2n(C)c1=O,9,1,8,-12,0.9,-3
O=S(=O)(NCCSc1ccccc1)c1cccs1,4,0.2,46,11,0.5,80*
O=C(O)CCc1nc(-c2ccccc2)no1,1,1,1,4,1,-1
COc1cccc(OC)c1OCCN(C)C,-3,0.9,2,-2,1,7
CCCn1c2ccccc2c2nnc(SCC(=O)Nc3nnc(CC(=O)OCC)s3)nc21,6,0.1,98*,-10,0,95*

# Source: PubChem BioAssay (several laboratories)
